We go through 23 compounds from PubChem BioAssay AID493067 (National Center for Advancing Translational Sciences (NCATS), 2011).

Records with an inconclusive call do not appear. The source made the active and inactive calls. Calls come from the whole dose curve; as a rule, active = well fitted activation curve with a large enough effect; inconclusive = small, poorly fitted or top-dose-only effect; inactive = flat fitted curve, though single readings scatter.

The test can be described thus: Confirmation Concentration-Response Assay for qHTS Assay for Epigenetic Modulators. Particulars: murine C127i LDR cells, GFP reporter derepression, 30 h; series mostly up to 46.1 µM. The text has this: NIH Molecular Libraries Screening Centers Network [MLSCN] NIH Chemical Genomics Center [NCGC] MLSCN Grant: 1 X01 MH079860-01 Assay Provider: Elisabeth D. Martinez, University of Texas SW Medical Center NCGC Assay Overview: This assay, used for the primary screen, was employed here to confirm actives identified from the Locus Derepression (LDR) assay (PubChem AID 1865). The LDR assay detects the derepression of a GFP reporter that is stably integrated in a region of the genome of murine c127i mammary cells that is presumably silenced. Compounds that derepress or induce this reporter locus are identified by enumerating GFP positive cells using an Acumen Explorer Ex3 (TTP Labtech) laser-scanning microplate cytometer.
NCGC Assay Protocol Summary: Three hundred LDR cells in 5 uL per well were dispensed into black, clear-bottom 1536-well plates. Twenty-three nL compound was transferred to the assay plate and cells were incubated 30 hours at 37 C. Medium was removed, cells were washed two times with PBS, and GFP-positive cells were enumerated as fluorescent objects between the sizes of 20 to 120 um width and depth using an Acumen Explorer Ex3 (TTP Labtech) laser-scanning microplate cytometer. For further details, see Johnson, RL, Huang, W, Jadhav, A, Austin, CP, Inglese, J, Martinez, ED (2008). A quantitative high-throughput screen identifies potential epigenetic modulators of gene expression. Anal Biochem 375: 237-48.
On the technique in general: qHTS replaces the single test concentration by a dilution series.
For the compound `CCOC(=O)c1cc2c(=O)n3ccccc3nc2n(Cc2ccco2)c1=NC(=O)c1ccc(Br)cc1`, the Potency was 15.8 µM (active).

With `CCN(CC)c1ccc2c(c1)oc(=O)c1c(Cl)cc(=O)oc12`, the Potency is 3.98 µM (active).

As to `N#Cc1sc2nc(-c3ccccc3)cc(C(F)(F)F)c2c1N`, the Potency is 15.8 µM (active).

Turning to `Cc1nc(CSc2nsc(/C=C/N(C)C)c2C#N)cs1`, the Potency entry is “inactive”.

For `Cc1cccn2c(=O)c(/C=C3\SC(=S)N(CC(C)C)C3=O)c(NCCCOC(C)C)nc12`, the Potency was 3.55 µM (active).

As to `O=C(CSc1cccc[n+]1[O-])c1ccccc1Br`, the Potency is 25.1 µM (active).

Turning to `COCCNC(=S)N/N=C(\C)c1ccccc1O`, the Potency is 6.31 µM (active).

As to `Oc1ccc(Br)cc1C=Nc1ccc2c3c(cccc13)CC2`, the Potency result was “inactive”.

As to `S=C(Nc1ccccc1)c1ccccn1`, the Potency was 15.8 µM (active).

For the compound `CN(C)S(=O)(=O)c1ccc2c(c1)/C(=C/c1cc3c([nH]1)CCCC3)C(=O)N2`, the Potency is 14.1 µM (active).

Regarding `N#CC1=C(N)n2c(s/c(=C\c3cccs3)c2=O)=C(C#N)C1c1cccs1` (stereo not drawn), the Potency is 15.8 µM (active).

Turning to `CCc1ccc(NC(=O)C2CCC(CNS(=O)(=O)c3ccc4c(c3)CC(C)N4C(C)=O)CC2)cc1` (stereo not drawn), the Potency entry is “inactive”.

As for `Cc1ccc(/C=[N+](\[O-])c2ccc(N(C)C)cc2)c2nsnc12`, the Potency entry is “inactive”.

For `CC(=O)[C@H](CC(C)C)NC(=O)[C@@H](CC(C)C)NC(=O)[C@H](CC(C)C)NC(=O)OCc1ccccc1`, the Potency is 3.98 µM (active).

`CCc1nnc(NC(=O)c2cccc(C(=O)Nc3nnc(CC)s3)n2)s1`: the Potency was 7.94 µM (active).

In the case of `CN(c1ccccc1)S(=O)(=O)c1nnc(NC(=O)c2ccccc2)s1`, the Potency entry is “inactive”.

As for `CCOn1c(=O)c[n+]([O-])c2ccccc21`, the Potency result was “inactive”.

As for `CC1=C/C(=N\NC(=S)Nc2cccnc2)CC(C)(C)C1`, the Potency is 3.16 µM (active).

In the case of `COc1cccc(/C=N/Nc2nc(Nc3ccccc3)nc(-n3nc(C)cc3C)n2)c1O`, the Potency is 3.98 µM (active).

Take `O=C(O)CCCCCN1C(=O)/C(=C\c2ccc(-c3ccc(Cl)cc3)o2)SC1=S`: the Potency was 7.94 µM (active).

For the compound `COc1ccc2c(C)nc(Nc3nc(-c4ccccc4)cc(=O)[nH]3)nc2c1`, the Potency is 4.47 µM (active).

As to `CCOc1ccc(NC(=O)c2nc(S(=O)(=O)Cc3ccccc3F)ncc2Cl)cc1`, the Potency result is “inactive”.

On to `Cc1cc(N2CCN(c3ccc([N+](=O)[O-])c4cccnc34)CC2)c2ccccc2n1`, for which the Potency was 12.6 µM (active).
